Screening data deposited in PubChem BioAssay by several laboratories.
ABCB6 inh 2 = human ABCB6 transporter inhibition; Q9NP58; K562-ABCB6 porphyrin accumulation, flow cytometry, 1 h; hits give low values; fluorescence ratio to DMSO, % at 10 µM; 360,000 tested, 0.19% active;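 active = fluorescence ratio to DMSO below 75%, the collection mean minus 3 SD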;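 note: signal is porphyrin accumulated inside mitochondria; 100% equals median channel fluorescence of DMSO control wells; lower ratio means ABCB6 inhibition with less porphyrin fluorescence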
CaV13 FRET inh = Primary screen for inhibitors of IQ motif and Ca2+-dependent inactivation inhibitor domain binding in CACNA1D, Förster resonance energy transfer in living cells, … | HEK cells, CFP/YFP FRET ICDI-IQ, plate reader, 10 min; percent FRET-ratio fall versus neutral wells | AID 743397 | 340,000 tested, 0.098% active | inhibition, % at 12.3 µM;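 active = mean replicate inhibition of at least 30% and at least 1% of replicates passing that level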;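 note: 0% = median of the neutral control wells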
Granule exo inh = lytic granule exocytosis inhibition; TALL-104 LAMP-1 surface exposure, flow cytometry; cells stimulated with thapsigargin and PMA; inhibition, % at 10 µM; 360,000 tested, 0.66% active; AID 651702;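 active = inhibition above about 55%, limit read from the data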
VLA-4 inh = inhibition in a human VLA-4 binding assay | P13612 | VLA-4 expressing cells, ligand binding flow cytometry | inhibition, % (about 7 µM as worked out from the volumes in the protocol) | 330,000 tested, 0.2% active | AID 2557; in the data active = inhibition above about 50%
Target sequence (P13612 whole entry, looked up): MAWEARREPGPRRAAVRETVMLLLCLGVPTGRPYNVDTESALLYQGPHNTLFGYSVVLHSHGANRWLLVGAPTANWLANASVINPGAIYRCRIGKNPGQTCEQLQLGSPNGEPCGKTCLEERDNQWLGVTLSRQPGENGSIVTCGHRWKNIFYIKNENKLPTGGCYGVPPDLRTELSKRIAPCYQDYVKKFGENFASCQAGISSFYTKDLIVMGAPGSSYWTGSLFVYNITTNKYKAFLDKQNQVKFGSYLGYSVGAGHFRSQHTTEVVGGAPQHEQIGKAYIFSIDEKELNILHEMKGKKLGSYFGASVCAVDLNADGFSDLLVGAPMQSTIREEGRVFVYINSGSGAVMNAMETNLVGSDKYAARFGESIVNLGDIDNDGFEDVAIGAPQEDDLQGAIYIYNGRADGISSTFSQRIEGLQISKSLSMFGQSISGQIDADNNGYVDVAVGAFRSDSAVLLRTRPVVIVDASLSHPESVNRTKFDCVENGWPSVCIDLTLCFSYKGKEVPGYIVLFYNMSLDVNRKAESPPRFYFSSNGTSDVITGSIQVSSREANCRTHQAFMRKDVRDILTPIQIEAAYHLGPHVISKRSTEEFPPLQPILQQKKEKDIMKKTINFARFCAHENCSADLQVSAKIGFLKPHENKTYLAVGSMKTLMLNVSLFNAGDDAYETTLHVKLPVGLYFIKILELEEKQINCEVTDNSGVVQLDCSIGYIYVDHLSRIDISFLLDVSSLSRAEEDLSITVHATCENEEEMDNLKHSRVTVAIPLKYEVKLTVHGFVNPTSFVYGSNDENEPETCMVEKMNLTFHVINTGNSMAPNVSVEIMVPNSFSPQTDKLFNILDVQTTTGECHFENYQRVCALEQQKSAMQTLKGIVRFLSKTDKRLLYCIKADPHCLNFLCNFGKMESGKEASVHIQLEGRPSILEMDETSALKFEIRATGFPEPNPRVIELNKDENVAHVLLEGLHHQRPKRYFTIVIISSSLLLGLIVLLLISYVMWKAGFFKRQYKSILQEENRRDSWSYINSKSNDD
VLA-4 mod pick = confirmation of allosteric modulators of human VLA-4 integrin; 1,300 tested, 2% active; U937 cells, HUTS-21 LIBS mAb binding, flow cytometry; LDV ligand present at threefold Kd; inhibition, % at 6.7 µM; shares compounds with VLA-4 inh; AID 2813; in the data active = inhibition above about 40%;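 note: 0% = ligand without compound and 100% = no ligand background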
Starred values were filed as active, the others as inactive; / = no result shown; ! = repeats disagree. Hits are enriched below; roughly 1.1% of the tested compounds scored in any of these assays.

SMILES	ABCB6 inh 2	CaV13 FRET inh	Granule exo inh	VLA-4 inh	VLA-4 mod pick
O=C(NCCCn1ccnc1)c1ccc(-c2ccccc2)cc1	96.0	-2.6	4.9	44.7	0.5
CC(OC(=O)C(C)N1C(=O)C2C3C=CC(C4CC34)C2C1=O)C(=O)c1ccccc1 (stereo not given)	95.0	-17.2	-1.6	58.3*	-11.8
CCCCS(=O)(=O)N1CCCc2nc(-c3ccc(OC)cc3)ccc21	/	-6.1	/	/	/
COCCn1nnnc1C(c1ccc(OC)cc1OC)N1CCN(c2ccccc2F)CC1 (stereo not given)	103.0	-1.2	8.9	99.2*	0.4
COc1cc(OC)c(C(=O)/C=C/c2ccc(OCc3ccccc3)c(OC)c2)c(OC)c1	100.0	-2.2	6.1	1.4	/
O=c1c2[nH]c3ccc(F)cc3c2ncn1C1CCCCC1	83.0	/	-1.6	96.0*	6.1
CCOC(=O)N1CCN(C(=O)CN(C)S(=O)(=O)c2ccc3c(c2)C(C)(C)C(=O)N3C)CC1	98.0	-4.1	-2.7	-10.6	-0.9
COc1ccccc1N(C(=O)CCl)c1cn(C(C)=O)c2ccccc12	93.0	-19.0	27.4	22.1	/
CCN(c1ccccc1)S(=O)(=O)c1ccc(OC)c(NC(=O)CNC)c1	106.0	-4.7	9.0	6.1	/
COC(=O)[C@]12C[C@H](CC(=O)NCCc3ccccc3OC)C(=O)N(Cc3ccc4c(c3)OCO4)C1=C[C@H](COCc1ccccc1)O[C@@H]2C	/	-10.1	/	/	/
COc1cc(NC(=O)c2cc(S(=O)(=O)N3CCCCC3)ccc2N2CCOCC2)cc(OC)c1OC	97.0	-6.2	1.2	/	0.0
CCOC(=O)c1nc(NCc2ccccc2)sc1C	98.0	-2.6	-16.7	1.6	/
CCOC(=O)C1(C(F)(F)F)N=C(C(F)(F)F)Nc2ccccc21 (stereo not given)	98.0	-6.7	-7.7	56.3*	1.3
CC1CCC(NC(=O)N(CCCl)N=O)CC1 (stereo not given)	106.0	-4.8	1.5	64.7*	-0.2
COc1cc2c(cc1OC)C(c1cccc(Br)c1)CC(=O)N2 (stereo not given)	98.0	-3.7	-2.9	3.8	/
Nc1nc2ncccc2cc1C(=O)NC1CC1	/	-3.3	/	/	/
C=CCNC(=O)CC(=O)N/N=C/c1ccc(C(=O)OC)cc1	100.0	-0.4	-1.3	20.9	/
COc1ccc(-c2csc(NNC3=NCCCCC3)n2)cc1	/	2.6	/	-0.1	/
O=C1C=C(O)c2cccc(O)c2C1=O	101.0	/	-0.5	-24.0	/
CCN(Cc1nc2cc(Cl)ccc2c(=O)[nH]1)C(=O)c1cc(C2CC2)nn1-c1ccccc1	94.0	/	5.0	/	/
Cc1cccc2c(CCNC(=O)c3ccc([N+](=O)[O-])cc3)c[nH]c12	98.0	-15.2	-0.6	68.1*	17.6
COc1ccc(OC)c(-c2cc(C(=O)N3CCN(c4ncccn4)CC3)c3ccccc3n2)c1	99.0	/	4.9	94.8*	-0.9
C=CCC[C@H](Cc1ccc(F)cc1)C(=O)OC[C@@H](C)NC(=O)[C@@H](CC=C)CC(=O)N[C@@H](CO)Cc1ccccc1	95.0	-3.1	11.9	63.1*	-0.8
CN(c1ccccc1)c1nc(N)c([N+](=O)[O-])c(Nc2ccc(F)cc2)n1	100.0	-2.9	-12.5	-10.7	/
Cc1ccc(-c2cc(C(=O)N3CCN(C4CCS(=O)(=O)C4)CC3)c3ccccc3n2)cc1 (stereo not given)	91.0	-5.3	-4.6	-12.3	-11.0
SMILES	ABCB6 inh 2	CaV13 FRET inh	Granule exo inh	VLA-4 inh	VLA-4 mod pick
C[C@@H]1OC(C2CCCCC2)N(C)[C@H]2C[C@H]3c4[nH]c5cccc(-c6ccccc6)c5c4CCN3C(=O)[C@@H]12 (stereo not given in full)	/	-4.1	/	/	/
CCCN1CCCCC(NC(=O)c2ccccc2C)C1=O (stereo not given)	/	-1.7	/	/	/
N=c1c(C(=O)NCc2ccco2)cc2c(=O)n3ccccc3nc2n1Cc1ccccc1	104.0	-2.5	6.5	12.7	/
N#Cc1ccccc1Cn1cc(/C=C/[N+](=O)[O-])c2ccccc21	100.0	-7.3	60.9*	42.2	30.7
CCN(C(=O)Cn1c(=O)oc2ccccc21)c1cccc(C)c1	99.0	-4.1	-6.4	6.6	/
Cc1ccc(CCNS(=O)(=O)c2ccc3c(c2)C(C)(C)C(=O)N3C)cc1	102.0	-2.4	-5.7	-24.0	/
CC(NC(=O)c1ccccc1F)c1nnc(SCC(=O)Nc2nccs2)n1C (stereo not given)	102.0	-4.1	15.0	-1.1	3.1
O=C(COC(=O)c1ccc(O)cc1)c1ccc2c(c1)OCCO2	93.0	-5.6	8.2	/	/
CCOC(=O)C1=C(C)C2C3C(=O)N(c4ccc(C)cc4C)C(=O)C3C1(C)C1C(=O)N(c3ccc(C)cc3C)C(=O)C21 (stereo not given)	102.0	-17.3	-1.0	43.0	-8.5
CCOc1ccc(S(=O)(=O)n2nc(C)c(S(=O)(=O)N3CCOCC3)c2C)cc1	94.0	-15.5	-1.7	100.0*	-2.1
CCN(C[C@H]1N[C@@](Cc2ccccc2)(C(=O)OC)[C@H]2C(=O)N(Cc3ccccc3)C(=O)[C@@H]12)S(=O)(=O)c1ccc(OC(F)(F)F)cc1	91.0	-3.5	-4.1	-9.4	-1.4
CCN(CC)CCNC(=O)c1cn(-c2ccccc2)nc1-c1cccs1	96.0	-5.4	2.0	8.2	/
Cc1c(NC(=O)CCC(=O)N2CCOCC2)c(=O)n(-c2ccccc2)n1C	92.0	-1.3	5.1	4.2	/
O=C(O)c1cc(O)ccc1NC(=O)C(c1ccccc1)c1ccccc1	104.0	-1.8	1.2	21.7	0.0
CCN(CC)c1ccc2cc(C(N)=O)c(=N)oc2c1	153.0	4.0	-4.7	-61.4	/
O=C(/C=C/c1ccco1)NCC(=O)N/N=C/c1ccc(Cl)cc1	96.0	1.3	1.2	7.0	/
O=C(NCc1ccccc1F)C1CCN(C(=O)c2sccc2-n2cccc2)CC1	99.0	-4.2	-5.0	111.3*	8.6
O=C(CCc1ccc(S(=O)(=O)N2CCOCC2)cc1)Nc1ccccc1F	97.0	-1.7	1.0	56.2*	2.0
CN1C(=O)C(C)(C)c2cc(S(=O)(=O)NCc3ccc(Cl)cc3)ccc21	103.0	-2.5	2.2	0.3	-0.1
COC(=O)[C@@H]1[C@@H](C#N)C2(c3ccccc3-c3ccccc32)N(c2ccc(Cl)cc2)N1C#N	92.0	-2.1	9.2	57.8*	39.0
COc1ccc(CCNC(=O)Cc2ccc(NC3=NC4CS(=O)(=O)CC4S3)cc2)c(OC)c1 (stereo not given)	98.0	14.9	-7.3	30.2	/
Cc1c(C2Nc3ccccc3C2C)[nH]c2ccccc12 (stereo not given)	/	-12.6	/	/	/
CCc1cc(=O)[nH]c(-n2[nH]c(-c3ccccc3)cc2=O)n1	96.0	-9.8	3.1	-8.6	3.7
CCCCCCCCN1C(=O)[C@@H](CC(=O)N2CCN(C(=O)c3ccco3)CC2)C[C@@]2(C(=O)OC)C1=C[C@H](C(C)(C)C)O[C@@H]2C	/	-9.6	/	/	/
Cc1cc(CN2CCN(c3ncc(Cc4ccccc4)cn3)CC2)cc(C)c1O	/	-10.1	/	/	/
COc1ccc(N2C(=O)c3n[nH]c(C(C)C)c3C2c2ccccc2)cc1 (stereo not given)	/	-4.4	/	/	/
